Experimental data as given in PMC7862700, “An all-to-all approach to the identification of sequence-specific readers for epigenetic DNA modifications on cytosine”.

How the values were obtained:
Experiment in all cases: DAPPL (digital affinity profiling via proximity ligation, sequencing); 10 mM Tris-HCl pH 7.5, 50 mM NaCl, 1 mM DTT, 4% glycerol, room temperature, 30 min; GST-TFs on glutathione beads, 16-mer random dsDNA library, 0.1% formaldehyde crosslink after washing; high values mean tight binding
Conditions in all cases: protein: recombinant; tags: N-terminal GST; dsDNA, one strand shown
FLI1 = target: T1, FLI1 (Homo sapiens, UniProt Q01543 1-452)
T1 sequence: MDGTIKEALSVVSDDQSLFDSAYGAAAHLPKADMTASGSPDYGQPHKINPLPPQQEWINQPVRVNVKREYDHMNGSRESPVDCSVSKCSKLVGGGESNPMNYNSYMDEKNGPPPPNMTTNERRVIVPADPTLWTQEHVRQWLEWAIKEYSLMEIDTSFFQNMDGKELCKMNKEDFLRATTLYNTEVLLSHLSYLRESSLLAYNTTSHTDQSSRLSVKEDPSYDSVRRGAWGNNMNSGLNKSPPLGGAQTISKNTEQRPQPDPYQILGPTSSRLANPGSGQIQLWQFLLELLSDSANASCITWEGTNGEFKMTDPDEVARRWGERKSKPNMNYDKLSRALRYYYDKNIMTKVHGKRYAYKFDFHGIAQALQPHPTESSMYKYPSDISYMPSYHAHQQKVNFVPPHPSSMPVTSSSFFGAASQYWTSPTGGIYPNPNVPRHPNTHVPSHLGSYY
Outline: (§1)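 Beads coated with glutathione captured GST-fused human transcription factors that had been expressed in yeast, and the factors were then given DNA barcodes and pooled with a tag-only sample. The pools were incubated with 200 nmole of a random double-stranded 16-mer DNA library in Tris/NaCl/DTT/glycerol buffer for 30 min at room temperature, washed, crosslinked with 0.1% formaldehyde and proximity-ligated with BsaI/T4 ligase at 37 °C for 1 h. PCR amplification and Illumina NextSeq500 sequencing came last. Binding signal is each hexamer's read frequency for a factor divided by its frequency for the tag-only sample.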

ELK1 = target: T2, ELK1 (Homo sapiens, UniProt P19419 1-428)
T2 sequence: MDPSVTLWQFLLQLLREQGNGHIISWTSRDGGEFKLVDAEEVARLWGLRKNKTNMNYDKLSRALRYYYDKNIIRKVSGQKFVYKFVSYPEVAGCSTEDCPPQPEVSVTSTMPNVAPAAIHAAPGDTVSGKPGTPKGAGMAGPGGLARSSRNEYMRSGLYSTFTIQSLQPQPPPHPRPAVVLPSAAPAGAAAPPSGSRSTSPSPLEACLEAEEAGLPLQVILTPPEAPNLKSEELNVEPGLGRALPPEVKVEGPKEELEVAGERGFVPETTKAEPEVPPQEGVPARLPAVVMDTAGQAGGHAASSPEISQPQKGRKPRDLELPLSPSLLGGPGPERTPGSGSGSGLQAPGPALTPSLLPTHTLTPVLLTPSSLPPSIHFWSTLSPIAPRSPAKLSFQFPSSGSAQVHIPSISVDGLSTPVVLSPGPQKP
Outline: as §1

GABPA = target: T3, GABPA (Homo sapiens, UniProt Q06546 1-454)
T3 sequence: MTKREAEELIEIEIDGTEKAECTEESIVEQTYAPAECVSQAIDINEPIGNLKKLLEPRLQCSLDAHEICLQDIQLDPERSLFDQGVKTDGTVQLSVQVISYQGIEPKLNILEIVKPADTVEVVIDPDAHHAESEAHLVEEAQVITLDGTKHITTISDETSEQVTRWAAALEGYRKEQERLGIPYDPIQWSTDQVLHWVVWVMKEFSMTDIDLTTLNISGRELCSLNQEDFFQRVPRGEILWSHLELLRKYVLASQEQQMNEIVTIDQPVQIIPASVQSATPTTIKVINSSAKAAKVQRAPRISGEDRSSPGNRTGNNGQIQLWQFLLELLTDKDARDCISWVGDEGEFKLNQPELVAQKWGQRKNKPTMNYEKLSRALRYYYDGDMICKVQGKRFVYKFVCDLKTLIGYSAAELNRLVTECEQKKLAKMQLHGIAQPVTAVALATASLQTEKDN
Outline: as §1

ERG = target: T4, ERG (Homo sapiens, UniProt P11308 1-479)
T4 sequence: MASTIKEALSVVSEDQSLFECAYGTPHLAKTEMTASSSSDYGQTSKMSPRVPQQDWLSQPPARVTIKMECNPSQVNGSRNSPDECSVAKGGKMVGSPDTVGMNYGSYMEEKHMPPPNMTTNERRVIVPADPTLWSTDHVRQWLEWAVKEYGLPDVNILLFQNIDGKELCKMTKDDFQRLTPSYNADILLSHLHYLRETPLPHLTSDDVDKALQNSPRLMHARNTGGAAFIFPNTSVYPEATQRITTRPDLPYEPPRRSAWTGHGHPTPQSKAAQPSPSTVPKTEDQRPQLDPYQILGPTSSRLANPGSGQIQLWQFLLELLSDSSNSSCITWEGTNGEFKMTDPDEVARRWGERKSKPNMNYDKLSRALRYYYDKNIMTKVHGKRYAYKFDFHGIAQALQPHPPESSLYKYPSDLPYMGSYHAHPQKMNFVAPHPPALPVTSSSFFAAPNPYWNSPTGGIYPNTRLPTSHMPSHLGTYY
Outline: as §1

ELF1 = ELF1 (Homo sapiens, UniProt P32519 1-619)
Chain of ELF1 (P32519 whole entry): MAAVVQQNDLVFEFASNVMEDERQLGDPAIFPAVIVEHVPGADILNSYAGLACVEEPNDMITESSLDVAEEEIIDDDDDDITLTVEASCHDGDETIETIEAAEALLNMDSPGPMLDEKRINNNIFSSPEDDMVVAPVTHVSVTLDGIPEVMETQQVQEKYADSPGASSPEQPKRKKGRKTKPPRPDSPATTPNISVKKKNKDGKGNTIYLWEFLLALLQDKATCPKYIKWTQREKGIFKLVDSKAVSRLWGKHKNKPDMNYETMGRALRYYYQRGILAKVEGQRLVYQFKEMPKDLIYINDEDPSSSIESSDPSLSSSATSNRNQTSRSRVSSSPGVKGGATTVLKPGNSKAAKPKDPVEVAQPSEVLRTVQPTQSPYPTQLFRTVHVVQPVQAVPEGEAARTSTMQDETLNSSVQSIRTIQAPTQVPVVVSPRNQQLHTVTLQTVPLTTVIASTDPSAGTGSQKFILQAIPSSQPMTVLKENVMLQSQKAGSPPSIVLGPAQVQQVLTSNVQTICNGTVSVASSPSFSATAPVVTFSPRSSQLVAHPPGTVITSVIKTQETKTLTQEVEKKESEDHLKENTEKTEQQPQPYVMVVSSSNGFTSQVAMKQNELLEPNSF
Outline: as §1

EHF = target: T5, EHF (Homo sapiens, UniProt Q9NZC4 1-300)
T5 sequence: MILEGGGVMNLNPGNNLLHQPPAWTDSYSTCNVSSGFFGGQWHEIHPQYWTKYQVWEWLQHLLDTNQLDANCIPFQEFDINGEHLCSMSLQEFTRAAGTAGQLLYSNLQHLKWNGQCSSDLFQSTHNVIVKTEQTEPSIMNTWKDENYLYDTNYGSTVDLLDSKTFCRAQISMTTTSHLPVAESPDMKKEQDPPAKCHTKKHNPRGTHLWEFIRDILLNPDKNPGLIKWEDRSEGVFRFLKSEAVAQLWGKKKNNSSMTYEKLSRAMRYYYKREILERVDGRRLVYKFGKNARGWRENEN
Outline: as §1

SPI1 = SPI1 (Homo sapiens, UniProt P17947 1-270)
Outline: as §1

SPIB = SPIB (Homo sapiens, UniProt Q01892 1-262)
Chain of SPIB (Q01892 whole entry): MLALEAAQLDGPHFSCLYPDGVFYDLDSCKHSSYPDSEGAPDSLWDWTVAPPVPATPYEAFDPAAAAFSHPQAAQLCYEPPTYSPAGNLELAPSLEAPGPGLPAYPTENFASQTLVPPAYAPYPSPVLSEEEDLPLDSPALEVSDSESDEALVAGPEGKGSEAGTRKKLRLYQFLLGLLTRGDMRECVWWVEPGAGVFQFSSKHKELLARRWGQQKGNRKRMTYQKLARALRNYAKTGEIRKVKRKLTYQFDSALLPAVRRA
Outline: as §1

ELK3 = target: T6, ELK3 (Homo sapiens, UniProt P41970 1-407)
T6 sequence: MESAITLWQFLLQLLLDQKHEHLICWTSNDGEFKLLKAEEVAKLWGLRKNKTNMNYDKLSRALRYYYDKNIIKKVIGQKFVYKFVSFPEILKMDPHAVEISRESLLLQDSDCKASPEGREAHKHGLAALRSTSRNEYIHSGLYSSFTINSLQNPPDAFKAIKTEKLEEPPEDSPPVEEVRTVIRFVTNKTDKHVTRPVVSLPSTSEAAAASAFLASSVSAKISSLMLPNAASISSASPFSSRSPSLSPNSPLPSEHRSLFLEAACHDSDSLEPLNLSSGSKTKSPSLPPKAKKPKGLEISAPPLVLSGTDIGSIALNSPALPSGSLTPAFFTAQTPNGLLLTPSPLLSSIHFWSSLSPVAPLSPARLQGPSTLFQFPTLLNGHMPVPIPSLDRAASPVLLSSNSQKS
Outline: as §1

| Sequence | binding signal (FLI1) | binding signal (ELK1) | binding signal (GABPA) | binding signal (ERG) | binding signal (ELF1) | binding signal (EHF) | binding signal (SPI1) | binding signal (SPIB) | binding signal (ELK3) |
| --- | --- | --- | --- | --- | --- | --- | --- | --- | --- |
| ATATGA | 1.11 fold enrichment (6-mer frequency, TF over GST control) | 1.07 fold enrichment (6-mer frequency, TF over GST control) | 1.1 fold enrichment (6-mer frequency, TF over GST control) | 1.14 fold enrichment (6-mer frequency, TF over GST control) | 1.06 fold enrichment (6-mer frequency, TF over GST control) | 1.07 fold enrichment (6-mer frequency, TF over GST control) | 1.1 fold enrichment (6-mer frequency, TF over GST control) | 1.1 fold enrichment (6-mer frequency, TF over GST control) | 1.18 fold enrichment (6-mer frequency, TF over GST control) |
| GAAACT | 1.22 fold enrichment (6-mer frequency, TF over GST control) | 1.21 fold enrichment (6-mer frequency, TF over GST control) | 1.14 fold enrichment (6-mer frequency, TF over GST control) | 1.11 fold enrichment (6-mer frequency, TF over GST control) | 1.18 fold enrichment (6-mer frequency, TF over GST control) | 1.19 fold enrichment (6-mer frequency, TF over GST control) | 1.2 fold enrichment (6-mer frequency, TF over GST control) | 1.14 fold enrichment (6-mer frequency, TF over GST control) | 1.22 fold enrichment (6-mer frequency, TF over GST control) |
| AACGGC | 1.08 fold enrichment (6-mer frequency, TF over GST control) | 1.13 fold enrichment (6-mer frequency, TF over GST control) | 1.25 fold enrichment (6-mer frequency, TF over GST control) | 1.18 fold enrichment (6-mer frequency, TF over GST control) | 1.16 fold enrichment (6-mer frequency, TF over GST control) | 1.25 fold enrichment (6-mer frequency, TF over GST control) | 1.2 fold enrichment (6-mer frequency, TF over GST control) | 1.24 fold enrichment (6-mer frequency, TF over GST control) | 1.06 fold enrichment (6-mer frequency, TF over GST control) |
| AACGTT | 1.07 fold enrichment (6-mer frequency, TF over GST control) | 1.15 fold enrichment (6-mer frequency, TF over GST control) | 1.04 fold enrichment (6-mer frequency, TF over GST control) | 1.15 fold enrichment (6-mer frequency, TF over GST control) | 1.14 fold enrichment (6-mer frequency, TF over GST control) | 1.09 fold enrichment (6-mer frequency, TF over GST control) | 1.06 fold enrichment (6-mer frequency, TF over GST control) | 1.15 fold enrichment (6-mer frequency, TF over GST control) | 1.28 fold enrichment (6-mer frequency, TF over GST control) |
| TGAATG | 1.16 fold enrichment (6-mer frequency, TF over GST control) | 1.28 fold enrichment (6-mer frequency, TF over GST control) | 1.17 fold enrichment (6-mer frequency, TF over GST control) | 1.21 fold enrichment (6-mer frequency, TF over GST control) | 1.2 fold enrichment (6-mer frequency, TF over GST control) | 1.19 fold enrichment (6-mer frequency, TF over GST control) | 1.26 fold enrichment (6-mer frequency, TF over GST control) | 1.23 fold enrichment (6-mer frequency, TF over GST control) | 1.09 fold enrichment (6-mer frequency, TF over GST control) |
| TGCGTA | 1.15 fold enrichment (6-mer frequency, TF over GST control) | 1.15 fold enrichment (6-mer frequency, TF over GST control) | 1.06 fold enrichment (6-mer frequency, TF over GST control) | 1.05 fold enrichment (6-mer frequency, TF over GST control) | 1.1 fold enrichment (6-mer frequency, TF over GST control) | 1.06 fold enrichment (6-mer frequency, TF over GST control) | 1.17 fold enrichment (6-mer frequency, TF over GST control) | 1.22 fold enrichment (6-mer frequency, TF over GST control) | 1.09 fold enrichment (6-mer frequency, TF over GST control) |
| ATGTTG | 1.31 fold enrichment (6-mer frequency, TF over GST control) | 1.26 fold enrichment (6-mer frequency, TF over GST control) | 1.22 fold enrichment (6-mer frequency, TF over GST control) | 1.26 fold enrichment (6-mer frequency, TF over GST control) | 1.35 fold enrichment (6-mer frequency, TF over GST control) | 1.21 fold enrichment (6-mer frequency, TF over GST control) | 1.3 fold enrichment (6-mer frequency, TF over GST control) | 1.18 fold enrichment (6-mer frequency, TF over GST control) | 1.21 fold enrichment (6-mer frequency, TF over GST control) |
| GCGACC | 1.09 fold enrichment (6-mer frequency, TF over GST control) | 1.11 fold enrichment (6-mer frequency, TF over GST control) | 1.09 fold enrichment (6-mer frequency, TF over GST control) | 1.17 fold enrichment (6-mer frequency, TF over GST control) | 1.15 fold enrichment (6-mer frequency, TF over GST control) | 1.2 fold enrichment (6-mer frequency, TF over GST control) | 1.07 fold enrichment (6-mer frequency, TF over GST control) | 1.08 fold enrichment (6-mer frequency, TF over GST control) | 1.02 fold enrichment (6-mer frequency, TF over GST control) |
